Consider 14 sequences from PMC8384837, “Expanding the binding specificity for RNA recognition by a PUF domain”.

Positions count from the first letter of the chain named.

Experiment in all cases: yeast three-hybrid, YBZ-1, SC-Leu-His + 0.5 mM 3-AT, 4 days
Common to all, as to conditions: tags: N-Gal4 AD-HA kept; label: inside an RPR1-promoter hybrid RNA with tandem MS2 sites; ssRNA

One assay concerns the target T1, PUM1 PUF domain R6-KWQ (Homo sapiens, UniProt Q14671 828-1176, N1043K;Y1044W).
T1 sequence: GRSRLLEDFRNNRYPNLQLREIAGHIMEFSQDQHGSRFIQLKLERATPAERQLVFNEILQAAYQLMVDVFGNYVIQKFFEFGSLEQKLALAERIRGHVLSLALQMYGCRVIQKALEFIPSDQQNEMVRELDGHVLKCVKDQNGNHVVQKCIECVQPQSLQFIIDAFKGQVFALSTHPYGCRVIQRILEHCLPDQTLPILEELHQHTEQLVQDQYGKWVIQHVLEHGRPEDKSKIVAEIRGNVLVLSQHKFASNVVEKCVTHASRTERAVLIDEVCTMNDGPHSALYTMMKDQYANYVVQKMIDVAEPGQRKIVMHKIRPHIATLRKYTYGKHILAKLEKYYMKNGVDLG
Put shortly:
(§1)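 The interaction score is the log change in how often each variant appears, from input to selection. Frequencies came from PCR-amplified, Illumina-sequenced repeat regions of Pumilio-1 PUF domain libraries grown in strain YBZ-1 (LexA–MS2 coat fusion, HIS3 reporter) alongside matching RNA elements. Input plates were SC-Leu and selection plates were SC-Leu-His + 0.5 mM 3-AT, each for four days, and the log2 calculation used a pseudocount of 1 where a variant was absent.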

The next assay addresses PUM1 PUF domain R5-RQG (Homo sapiens, UniProt Q14671 828-1176, C1007R;R1008Q;Q1011G). In short, it runs like this:
as §1

The target of a further assay is T2, PUM1 PUF domain R6-HHS (Homo sapiens, UniProt Q14671 828-1176, N1043H;Y1044H;Q1047S).
T2 sequence: T1 sequence with K216H, W217H, Q220S
In short, it runs like this: as §1

The target of another assay is T3, PUM1 PUF domain R6-NFW (Homo sapiens, UniProt Q14671 828-1176, Y1044F;Q1047W).
T3 sequence: T1 sequence with K216N, W217F, Q220W
Put shortly: as §1

A further assay concerns the target PUM1 PUF domain R3-GFW (Homo sapiens, UniProt Q14671 828-1176, C935G;R936F;Q939W). In short, it runs like this:
as §1

Another assay deals with PUM1 PUF domain R8-HYN (Homo sapiens, UniProt Q14671 828-1176, N1122H;Q1126N). Put shortly:
as §1

The next assay deals with PUM1 PUF domain R4-SNG (Homo sapiens, UniProt Q14671 828-1176, N971S;H972N;Q975G). Put shortly:
as §1

In a further assay the target is PUM1 PUF domain R4-TPS (Homo sapiens, UniProt Q14671 828-1176, N971T;H972P;Q975S). Put shortly: as §1
A further assay has as its target PUM1 PUF domain R3-TRR (Homo sapiens, UniProt Q14671 828-1176, C935T;Q939R). In short, it runs like this:
as §1

Another assay deals with PUM1 PUF domain R3-SHA (Homo sapiens, UniProt Q14671 828-1176, C935S;R936H;Q939A). In short, it runs like this: as §1
In a further assay the target is PUM1 PUF domain R4-WSC (Homo sapiens, UniProt Q14671 828-1176, N971W;H972S;Q975C). Put shortly:
as §1

The next assay addresses PUM1 PUF domain R4-EHL (Homo sapiens, UniProt Q14671 828-1176, N971E;Q975L). In short, it runs like this: as §1
The target of a further assay is T4, PUM1 PUF domain R6-LWC (Homo sapiens, UniProt Q14671 828-1176, N1043L;Y1044W;Q1047C).
T4 sequence: T1 sequence with K216L, Q220C
In short, it runs like this: as §1

Another assay addresses PUM1 PUF domain R3-TFW (Homo sapiens, UniProt Q14671 828-1176, C935T;R936F;Q939W). In short, it runs like this: as §1
For the next assay, the target named is T5, PUM1 PUF domain R6-GFC (Homo sapiens, UniProt Q14671 828-1176, N1043G;Y1044F;Q1047C).
T5 sequence: T1 sequence with K216G, W217F, Q220C
Put shortly: as §1

A further assay concerns the target PUM1 PUF domain R5-RCC (Homo sapiens, UniProt Q14671 828-1176, C1007R;R1008C;Q1011C). Put shortly: as §1
The target in a further assay is PUM1 PUF domain R4-DYA (Homo sapiens, UniProt Q14671 828-1176, N971D;H972Y;Q975A). Put shortly: as §1
The next assay concerns the target PUM1 PUF domain R1-KIL (Homo sapiens, UniProt Q14671 828-1176, S863K;R864I;Q867L). In short, it runs like this: as §1
A further assay concerns the target PUM1 PUF domain R7-LTL (Homo sapiens, UniProt Q14671 828-1176, S1079L;N1080T;E1083L). In short, it runs like this:
as §1

Another assay addresses PUM1 PUF domain R8-RWI (Homo sapiens, UniProt Q14671 828-1176, N1122R;Y1123W;Q1126I). In short, it runs like this: as §1

As for “GGCUAGAACUAGUGGAUCCCCCGGCGCCCGGCGGCUCGAGCCCGGGUAAGUGAAAAUAGUCUGCAUGCCGCCGGGCGCCAUGCCUGCAGGUCGACUCUAGAAAACAUG”, the binding signal in the assay with PUM1 PUF domain R6-KWQ was 2.19 log2 enrichment (interaction score).

“GGCUAGAACUAGUGGAUCCCCCGGCGCCCGGCGGCUCGAGCCCGGGUAAGUGCAAAUAGUCUGCAUGCCGCCGGGCGCCAUGCCUGCAGGUCGACUCUAGAAAACAUG”: the binding signal with PUM1 PUF domain R6-KWQ was 5.25 log2 enrichment (interaction score).

With “GGCUAGAACUAGUGGAUCCCCCGGCGCCCGGCGGCUCGAGCCCGGGUAAGUGUUAAUAGUCUGCAUGCCGCCGGGCGCCAUGCCUGCAGGUCGACUCUAGAAAACAUG”, in the assay with PUM1 PUF domain R5-RQG, the binding signal was 5 log2 enrichment (interaction score).

Take “GGCUAGAACUAGUGGAUCCCCCGGCGCCCGGCGGCUCGAGCCCGGGUAAGUGUAAAUAGUCUGCAUGCCGCCGGGCGCCAUGCCUGCAGGUCGACUCUAGAAAACAUG”: the binding signal with PUM1 PUF domain R6-HHS is 4.38 log2 enrichment (interaction score); in the assay with PUM1 PUF domain R6-NFW it was 2.25 log2 enrichment (interaction score); in the assay with PUM1 PUF domain R3-GFW, 5.77 log2 enrichment (interaction score); in the assay with PUM1 PUF domain R8-HYN, 2.92 log2 enrichment (interaction score); with PUM1 PUF domain R4-SNG it was 1.17 log2 enrichment (interaction score); with PUM1 PUF domain R4-TPS it was 3 log2 enrichment (interaction score). For the same sequence, the binding signal was 0.8 log2 enrichment (interaction score) with PUM1 PUF domain R5-RQG; 1.03 log2 enrichment (interaction score) with PUM1 PUF domain R3-TRR; 4.29 log2 enrichment (interaction score) in the assay with PUM1 PUF domain R3-SHA; 2.87 log2 enrichment (interaction score) with PUM1 PUF domain R4-WSC; 3.16 log2 enrichment (interaction score) with PUM1 PUF domain R4-EHL; 2.54 log2 enrichment (interaction score) in the assay with PUM1 PUF domain R6-KWQ. For the same sequence, the binding signal with PUM1 PUF domain R6-LWC was 5.46 log2 enrichment (interaction score); in the assay with PUM1 PUF domain R3-TFW, 4.12 log2 enrichment (interaction score); with PUM1 PUF domain R6-GFC, 2.74 log2 enrichment (interaction score).

For “GGCUAGAACUAGUGGAUCCCCCGGCGCCCGGCGGCUCGAGCCCGGGUAAGUGUAAGUAGUCUGCAUGCCGCCGGGCGCCAUGCCUGCAGGUCGACUCUAGAAAACAUG”, in the assay with PUM1 PUF domain R3-TRR, the binding signal is 1.75 log2 enrichment (interaction score).

Take “GGCUAGAACUAGUGGAUCCCCCGGCGCCCGGCGGCUCGAGCCCGGGUAAGUGUCAAUAGUCUGCAUGCCGCCGGGCGCCAUGCCUGCAGGUCGACUCUAGAAAACAUG”: the binding signal is 4.34 log2 enrichment (interaction score) with PUM1 PUF domain R5-RCC and 5.03 log2 enrichment (interaction score) in the assay with PUM1 PUF domain R5-RQG.

With “GGCUAGAACUAGUGGAUCCCCCGGCGCCCGGCGGCUCGAGCCCGGGUAAGUGUAUAUAGUCUGCAUGCCGCCGGGCGCCAUGCCUGCAGGUCGACUCUAGAAAACAUG”, the binding signal was 3.22 log2 enrichment (interaction score) in the assay with PUM1 PUF domain R4-SNG, 7.28 log2 enrichment (interaction score) in the assay with PUM1 PUF domain R4-DYA and 4.12 log2 enrichment (interaction score) in the assay with PUM1 PUF domain R4-WSC.

Consider “GGCUAGAACUAGUGGAUCCCCCGGCGCCCGGCGGCUCGAGCCCGGGUAAGUGUAAAUCGUCUGCAUGCCGCCGGGCGCCAUGCCUGCAGGUCGACUCUAGAAAACAUG”, for which the binding signal in the assay with PUM1 PUF domain R1-KIL is 2.59 log2 enrichment (interaction score).

For “GGCUAGAACUAGUGGAUCCCCCGGCGCCCGGCGGCUCGAGCCCGGGUAAGUGUAACUAGUCUGCAUGCCGCCGGGCGCCAUGCCUGCAGGUCGACUCUAGAAAACAUG”, the binding signal with PUM1 PUF domain R3-TRR was 5.18 log2 enrichment (interaction score).

Turning to “GGCUAGAACUAGUGGAUCCCCCGGCGCCCGGCGGCUCGAGCCCGGGUAAGUGUGAAUAGUCUGCAUGCCGCCGGGCGCCAUGCCUGCAGGUCGACUCUAGAAAACAUG”, the binding signal with PUM1 PUF domain R5-RQG is 0.9 log2 enrichment (interaction score).

Turning to “GGCUAGAACUAGUGGAUCCCCCGGCGCCCGGCGGCUCGAGCCCGGGUAAGUUUAAAUAGUCUGCAUGCCGCCGGGCGCCAUGCCUGCAGGUCGACUCUAGAAAACAUG”, the binding signal with PUM1 PUF domain R7-LTL is 4.96 log2 enrichment (interaction score).

Regarding “GGCUAGAACUAGUGGAUCCCCCGGCGCCCGGCGGCUCGAGCCCGGGUAAGUGUACAUAGUCUGCAUGCCGCCGGGCGCCAUGCCUGCAGGUCGACUCUAGAAAACAUG”, the values for the binding signal with PUM1 PUF domain R4-TPS, with PUM1 PUF domain R4-WSC and in the assay with PUM1 PUF domain R4-EHL were 4.18 log2 enrichment (interaction score), 2.22 log2 enrichment (interaction score) and 1.89 log2 enrichment (interaction score), respectively.

As for “GGCUAGAACUAGUGGAUCCCCCGGCGCCCGGCGGCUCGAGCCCGGGUAAGUGUAAUUAGUCUGCAUGCCGCCGGGCGCCAUGCCUGCAGGUCGACUCUAGAAAACAUG”, the binding signal with PUM1 PUF domain R3-TRR is 3.68 log2 enrichment (interaction score).

In the case of “GGCUAGAACUAGUGGAUCCCCCGGCGCCCGGCGGCUCGAGCCCGGGUAAGCGUAAAUAGUCUGCAUGCCGCCGGGCGCCAUGCCUGCAGGUCGACUCUAGAAAACAUG”, in the assay with PUM1 PUF domain R8-RWI, the binding signal was 5.86 log2 enrichment (interaction score).
